Reference: PubChem BioAssay AID1851 (National Center for Advancing Translational Sciences (NCATS), 2009)
Several values for one entry are separate records, joined by “and”; a condition that tells them apart may be missing. Equal entries are not always repeated. Hit rate of the full screen: of about 16,000 compounds, about 2,600 (16%) were called active. About 20% were inconclusive and are not listed. The list is a sample of the results. Some compounds were tested as several samples or in several runs, with calls that do not always agree. Unmarked numbers belong to inactive results. The call rests on the fitted dose curve; in most records, active means well fitted curve in the direction sought with a large enough effect; inconclusive means small, poorly fitted or top-dose-only effect, or effect the other way; inactive means no such curve, though single readings can be large or run the other way.

Molecular target: Cytochrome P450 2D6 (Homo sapiens) (UniProt P10635)
Sequence (P10635 whole entry, looked up): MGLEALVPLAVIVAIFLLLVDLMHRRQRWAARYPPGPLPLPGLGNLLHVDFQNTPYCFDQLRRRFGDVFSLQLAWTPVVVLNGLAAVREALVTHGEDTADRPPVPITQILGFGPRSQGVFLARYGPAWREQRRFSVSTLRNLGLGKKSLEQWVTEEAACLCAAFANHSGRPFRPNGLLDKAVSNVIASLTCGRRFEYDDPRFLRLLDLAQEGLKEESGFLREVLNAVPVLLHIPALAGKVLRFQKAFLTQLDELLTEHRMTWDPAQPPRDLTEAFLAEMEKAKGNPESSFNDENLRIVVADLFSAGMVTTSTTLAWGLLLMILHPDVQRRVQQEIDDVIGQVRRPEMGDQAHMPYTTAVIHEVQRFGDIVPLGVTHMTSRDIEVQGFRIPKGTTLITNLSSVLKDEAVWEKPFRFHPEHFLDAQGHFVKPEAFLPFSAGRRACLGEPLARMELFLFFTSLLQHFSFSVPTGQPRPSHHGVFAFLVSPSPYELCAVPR
Assay: Cytochrome panel assay with activity outcomes
Conditions: recombinant CYP, pro-luciferin dealkylation, luminescence, p450-cyp2d6; series mostly up to 57.1 µM; activity, negative = inhibition: at the top concentration
On the % scale 0 is the no-effect control and ±100 the full control effect.

SMILES | activity, negative = inhibition | AC50
CN(C)[C@H]1C(=O)C(C(=O)NCN2CCCC2)=C(O)[C@]2(O)C(=O)C3=C(O)c4c(O)cccc4[C@](C)(O)[C@H]3C[C@H]12 | -10.6% [at 11.4 µM] | –
CCCOc1ccc(C(=O)NNC(=S)NC(=O)c2cc(-c3ccccc3)nc3ccccc23)cc1 | 3.87% | –
CC(C)(C=O)Cc1cc(C(C)(C)C)c(O)c(C(C)(C)C)c1 | – | 25.1 µM (active)
CC(=O)OC[C@@H]1O[C@@H](O/N=C2/C[C@@H](O)[C@@H](O)[C@@H]3[C@@H]4C(=O)N(c5cccc(Oc6ccccc6)c5)C(=O)[C@H]4CC[C@H]23)[C@H](OC(C)=O)[C@H](OC(C)=O)[C@@H]1OC(C)=O | 0.346% [at 11.4 µM] | –
COc1ccccc1N1CCN(CCn2c(=O)[nH]c3c([nH]c4ccccc43)c2=O)CC1 | 2.42% | –
N#Cc1cc(-c2ccc(Cl)cc2)cnc1Sc1ccccc1 | 0.543% | –
COC(=O)[C@@H]1CC[C@H](C)[C@@H](c2ccc(C)cc2)N1C(=O)c1ccc(/C=N\OC[C@@H]2O[C@H](c3ccccc3)C=C[C@@H]2Oc2ccc(OC)cc2)cc1 | 3.42% [at 11.4 µM] | –
COc1cc(/C=N/NC(=O)c2cccnc2)ccc1OC(=O)c1ccco1 | -4.37% | –
Cc1cc2nnc(SCC(=O)OC(C)C)n2c2ccccc12 | -7.14% | –
N#CCCn1nnc2ccccc21 | -4.37% | –
Cc1c(O)c(=O)n(-c2ccccc2)n1C | -4.44% [at 25.6 µM] | –
CSc1nc(-c2ccc(C)cc2)[nH]c1S(=O)(=O)c1ccccc1 | -14.3% | –
C[N+](C)(C)c1ncnc2c1ncn2[C@@H]1CCCCO1 | -6.66% [at 11.4 µM] | –
COc1ccc(-n2c(=O)c(-c3cccc(F)c3)nc3cncnc32)cc1 | -6.96% | –
COC(=O)N1CCC2(CC1)CN(C(=O)Nc1cccc(C#N)c1)C2 | 0.446% | –
OCCn1cnc2c(SCc3ccccc3)ncnc21 | -0.741% [at 11.4 µM] | –
COc1ncc2ncc(=O)n(Cc3cccs3)c2n1 | -10.7% | –
[O-][N+]1(CC[N+]2([O-])CCCCC2)CCCCC1 | 3.01% [at 11.4 µM] | –
C/C(=N\[N+](C)(C)C)c1ccc(C)c(C)c1 | -19.6% [at 11.4 µM] | –
COc1ccc(NC(=O)CSC2=NC(=O)CC(C)=N2)cc1 | -4.11% | –
COc1ccc(C(O)c2nccn2Cc2ccccc2)cc1 (stereo unspecified) | – | 10 µM (active)
O=C(Nc1cc2c(oc1=O)CCCC2=O)c1ccc(Cl)cc1 | -15% | –

SMILES | activity, negative = inhibition | AC50
COCC(=O)N1CCC2(CCN(Cc3ccccc3OC)CC2)CC1 | – | 15.8 µM (active)
COc1ccc(-c2nc3cnc(N(C)C)nc3n(Cc3cccs3)c2=O)cc1 | 0.378% | –
Cc1ccccc1-c1cncnc1NCc1cccs1 | – | 12.6 µM (active)
CCOc1nc(NC(C)C)nc(NC(C)C)n1 | 2.84% | –
CCOC(=O)CCN1C(=O)[C@H]2[C@H]3[C@H](O)[C@H](O)C/C(=N/OC/C=C(\C)CCC=C(C)C)[C@@H]3CC[C@@H]2C1=O | 0.883% [at 11.4 µM] | –
O=CN1CCN(C[C@H](O)CN2CCCCC2)CC1 | 9.19% [at 11.4 µM] | –
CCOC(=O)C(C)Sc1ncc(OC)c(Sc2ccc(Cl)cc2)n1 (stereo unspecified) | -12.6% | –
C[C@@H](c1ccccc1)N1C(=O)[C@H]2[C@H]3[C@H](O)[C@H](O)C/C(=N/OC[C@@H](O)COCc4ccco4)[C@@H]3CC[C@@H]2C1=O | 3.23% [at 11.4 µM] | –
CCC(Sc1nc(C)cc(=O)[nH]1)C(=O)Nc1nc2c(s1)CCCC2 (stereo unspecified) | -8.18% | –
CCc1c(C)c(C#N)c2nc3ccccc3n2c1N1CCN(c2cc(C)ccn2)CC1 | -6.92% | –
Clc1ccccc1-c1ccc2ncnc(NCc3cccnc3)c2c1 | – | 6.31 µM (active)
O=C(N/N=C/c1ccco1)/C(=C/c1cccc([N+](=O)[O-])c1)NC(=O)c1ccccc1 | -15.4% | –
Cc1ccc(NC(=O)N/C=C/c2ccc(Cl)cc2)cc1 | 8.55% | –
CC(C)c1ccc(CN(C(=O)C2COc3ccccc3O2)C2CCS(=O)(=O)C2)cc1 (stereo unspecified) | – | 14.1 µM (active)
CCOC(=O)c1c2ccc(OCC(=O)N/N=C/c3ccc(Cl)cc3)cc2n2ccccc12 | -6.7% | –
Cc1ccc(S(=O)(=O)/C(C#N)=C/c2c(N3CC(C)OC(C)C3)nc3ccccn3c2=O)cc1 (stereo unspecified) | -20% | –
Cc1ccc(S(=O)(=O)N(CCCN2CCCC2=O)Cc2cc3c(C)ccc(C)c3[nH]c2=O)cc1 | – | 14.1 µM (active)
CC(C)=NO[C@@H](C)CN1CCCCc2nc(C)c(C)cc21 | – | 2.51 µM (active)
Cc1ccc(N[C@H](c2ccccc2)c2ccc3cccnc3c2O)cc1 | -11.8% [at 11.4 µM] | –
COc1ccc(C(=O)N/C(=C/c2cccs2)C(=O)NCCCn2ccnc2)cc1OC | -6.39% | –
CCCc1nnc(SCC(=O)N2CCCCC2C)n1CCCOC (stereo unspecified) | 11.7% | –
CN1CCN([C@@H]2Cc3ccccc3Sc3ccc(Cl)cc32)CC1 | – | 0.398 µM (active)

SMILES | activity, negative = inhibition | AC50
CC[C@@H](CS(=O)(=O)O)[N+](=O)[O-] | 2.2% [at 11.4 µM] | –
O=C(NCCCN1CCOCC1)c1cc2c(s1)CSC2 | – | 1.26 µM (active)
C[C@@H](C(=O)Cc1ccc2ccccc2c1)[C@@H]1C[C@@]1(C)[C@@H](NP(=O)(c1ccccc1)c1ccccc1)c1ccccc1 | 6.45% | –
C[C@@H](C(=O)Nc1ccc2ccccc2c1)[C@H]1C[C@]1(C)[C@H](NS(=O)(=O)c1ccc(-c2ccccc2)cc1)c1ccccc1 | – | 2 µM (active)
COc1ccccc1COC(=O)Nc1c(C)nn(C)c1Cl | 13.3% | –
Cc1cc(C)cc(C(=O)N(C)[C@H](Cc2ccc(-c3ccccc3)cc2)C(=O)N[C@@H](Cc2c[nH]c3ccccc23)C(=O)O)c1 | -5.77% | –
O=C(CN1C(=O)C2C3C=CC(C3)C2C1=O)Nc1ccc(C(=O)O)cc1 (stereo unspecified) | 1.81% | –
CC(C)=CCC/C(C)=C/CO/N=C1/C[C@@H](O)[C@@H](O)[C@@H]2[C@@H]3C(=O)N(Cc4ccc5c(c4)OCO5)C(=O)[C@H]3CC[C@@H]12 | -7.94% [at 11.4 µM] | –
CCN=C(N)CSS(=O)(=O)O | -8.26% [at 11.4 µM] | –
COc1cccc(/C=c2/s/c(=C(\C#N)C(=O)N3CCOCC3)n(-c3ccccc3)c2=O)c1 | – | inactive
Cc1cc(=O)[nH]c(SCC(=O)Nc2nc3c(s2)CCCC3)n1 | -1.04% | –
O=C(c1ccc(Br)cc1)c1cc([N+](=O)[O-])ccc1N1CCCCC1 | -4.02% | –
O=C(/C=C\c1ccccc1)c1ccccc1O | -5.64% [at 11.4 µM] | –
Cc1ccc2nc(NC(=O)COC(=O)c3ccc(Br)o3)sc2c1 | – | 15.8 µM (active)
Cc1cc(N)c2cc(NC(=O)Nc3ccc4nc(C)cc(N)c4c3)ccc2n1 | 7.45% [at 11.4 µM] | –
Cc1ccc(C2(C)NC(=O)N(CC(=O)Nc3cc(C)on3)C2=O)cc1 (stereo unspecified) | -8.31% | –
N[C@@H](CC1=CS(=O)(=O)c2ccc(Cl)cc21)C(=O)O | -13.3% [at 11.4 µM] | –
COc1ccc(C(=O)N2CCC3(CC2)CN(C(=O)NC(C)C)C3)cc1 | -1.29% | –
Fc1ccc(-c2cnc(-c3cccs3)o2)cc1 | – | 28.2 µM (active)
COC(=O)C/C=C\[C@@H](C)[C@@H](CO)NS(=O)(=O)c1ccc(C)cc1 | -2.05% [at 11.4 µM] | –
CC1CCCC(C)N1C(=O)C1CC(c2ccc(F)cc2)=NO1 (stereo unspecified) | -5.48% | –
CC(C)(CCc1nc2ccccc2[nH]1)C(=O)O | -1.31% [at 11.4 µM] | –

SMILES | activity, negative = inhibition | AC50
O=C(NC1CCN(Cc2ccccc2)CC1)c1ccc(I)cc1 | – | 12.6 µM (active)
Cc1ccc2ncc([N+](=O)[O-])n2c1 | 0.899% | –
CCc1ccc(C2=Nn3c(nnc3-c3cccs3)SC2)cc1 | – | 2.82 µM (active)
Cn1cc(-c2nc3cnc(N4CCNCC4)nc3n(C)c2=O)c2ccccc21 | -6.12% | –
CC/C=C\CC[C@H](OC(=O)c1ccc(Br)cc1)C1=CCCCC1=O | -1.66% [at 11.4 µM] | –
CO[C@H]1COC(=O)CCC[C@H](C)[C@@H](OC)COC(=O)C/C=C\[C@@H]1C | -0.797% [at 11.4 µM] | –
COc1ccc(CNc2nc(-c3ccc(C(=O)N(C)C)cc3)nc3ccccc23)c(OC)c1 | -13.4% | –
CC(NC(=O)c1ccc(Cn2cc([N+](=O)[O-])cn2)o1)c1ccccc1 (stereo unspecified) | -9.64% | –
O=C(O)C[C@@H](C(=O)O)C1c2ccccc2-c2ccccc21 | 6.65% [at 11.4 µM] | –
CN1CCCC[C@@H]1CCN1c2ccccc2Sc2ccc(S(C)=O)cc21 (stereo partly specified) | 0.0782% [at 11.4 µM] | 0.1 µM (active)
CCSc1c(C(=O)NC)ccc2c1C(=O)c1ccccc1C2=O | -22.2% | –
COC(=O)[C@@]1(Cc2ccc(F)cc2)[C@@H]2[C@@H](CC(=O)[C@H]2CC(=O)C(=O)N2CCCC2)CN1C(=O)c1ccccc1 | 0.0192% | –
C/C(=N\O)c1ccc2[nH]ccc2c1 | -1.06% | –
C/C(CCN1CCCCc2nc(C)c(C)cc21)=N\O[C@@H](C)c1cn([C@H](CO)Cc2ccccc2)nn1 | -8.6% [at 11.4 µM] and -9.25% [at 11.4 µM] | –
CSCC[C@@H]1NC(=O)C/C=C\[C@@H](C)COC(=O)[C@H](C)COC1=O | 10.5% [at 11.4 µM] | –
CC(C)(C)NC(=O)C(=O)NNC(=O)c1ccccc1 | 29.3% | –
NC(=S)SCCC(=O)O | 4.51% [at 11.4 µM] | –
CC1CCCN(CCCNC(=O)C2CC(=O)N(c3ccc(F)c(Cl)c3)C2)C1 (stereo unspecified) | – | 15.8 µM (active)
O=C(CN(c1ccccc1)S(=O)(=O)c1ccccc1)NCCSCc1ccco1 | – | 15.8 µM (active)
